The text below walks through data of PMC5540273 (PLoS ONE, 2017).

Test systems include PRP4; QSK; RAF1; RET; RIOK1; RIOK2; RIOK3; RIPK1; RIPK2; RIPK4; RIPK5; ROCK1; ROCK2; ROS1.
Common to all, as to conditions: concentration: 1 μM, replicates: in singlicate; n = 1
For the next test, the system named is T1, PYK2.
T1 construct: gene PTK2B

For test [1], the system named is RPS6KA4(Kin.Dom.1-N-terminal).
Test [2] has as its system RPS6KA4(Kin.Dom.2-C-terminal).
Test [3] concerns RPS6KA5(Kin.Dom.1-N-terminal).
For test [4], the system named is RPS6KA5(Kin.Dom.2-C-terminal).
For test [5], the system named is T2, RSK1(Kin.Dom.1-N-terminal).
T2 construct: gene RPS6KA1
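Note: KINOMEscan kinase panel screen.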

For the compound `CCn1c(-c2ccccc2)nc2cnccc21` [SB-733416], the “%Inh” value in the test on PRP4 was 7%; in the test on PYK2, 20%; in the test on QSK it was 9%; with RAF1, 3%; in the test with RET, 23%; in the test with RIOK1 it was 45%. Besides, the “%Inh” value in the test on RIOK2 amounted to 0%; with RIOK3 it was 0%; in the test with RIPK1 it was 0%; in the test with RIPK2 it was 6%; with RIPK4 it was 41%; in the test with RIPK5, 5%. Moreover, the “%Inh” value came out at 9% with ROCK1; 0% in the test on ROCK2; 7% in the test on ROS1; 0% in [1]; 0% in test [2]; 3% in test [3]. The “%Inh” value in test [4] and in test [5] was 0% throughout.
Consider `CS(=O)(=O)CCNCc1nc(-c2ccc3ncnc(Nc4ccc5c(cnn5Cc5ccccc5)c4)c3c2)cs1.Cl.Cl` [GW569716], for which the “%Inh” value in the test with PRP4 was 49%; in the test with PYK2, 0%; in the test with QSK it was 9%; in the test with RAF1 it was 13%; with RET, 0%; with RIOK1, 22%. The “%Inh” value is 0% with RIOK2; 0% in the test on RIOK3; 0% in the test with RIPK1; 88% in the test on RIPK2; 3% in the test on RIPK4; 0% in the test with RIPK5. The “%Inh” value with ROCK1 turned out to be 47%; with ROCK2 it was 33%; in the test on ROS1, 0%; in [1] it was 23%; in test [2], 0%; in [3], 9%. Further, the results for the “%Inh” value in [4] and in test [5] were 7% and 8%, respectively.
Take `O=C(Nc1n[nH]c2nc(-c3cccs3)c(Br)cc12)C1CC1` [SB-735297]: the “%Inh” value in the test on PRP4 worked out at 8%; with PYK2 it was 16%; with QSK, 8%; in the test with RAF1, 0%; in the test on RET, 0%; with RIOK1, 7%. The “%Inh” value came to 11% in the test with RIOK2; 0% in the test on RIOK3; 8% in the test on RIPK1; 95.4% with RIPK2; 7% in the test on RIPK4; 3% in the test on RIPK5. The “%Inh” value is on record as 0% in the test with ROCK1; 0% with ROCK2; 6% in the test on ROS1; 0% in test [1]; 8% in test [2]; 10% in test [3]. The results for the “%Inh” value in test [4] and in [5] were 4% and 14%, respectively.
As to `Cc1cnc(N)c(/C=C/c2cncc(C(=O)NCCc3ccc(Cl)cc3Cl)c2)c1.Cl` [GSK190937], the “%Inh” value in the test with PRP4 is 6%; in the test on PYK2, 7%; in the test on QSK it was 9%; in the test on RAF1, 0%; with RET, 7%; in the test on RIOK1, 3%. Also, the “%Inh” value in the test with RIOK2 was found to be 79%; in the test with RIOK3 it was 0%; in the test on RIPK1, 5%; in the test with RIPK2, 13%; in the test on RIPK4 it was 0%; in the test on RIPK5 it was 0%. Moreover, the “%Inh” value in the test on ROCK1 was 71%; with ROCK2 it was 45%; with ROS1, 3%; in test [1], 4%; in test [2] it was 0%; in test [3], 22%. The “%Inh” value is given as 0% in [4] and 9% in test [5].
Regarding `Cc1ccccc1-c1cc(-c2c[nH]nc2-c2ccccn2)ccn1` [GW680061], the “%Inh” value with PRP4 was 27%; with PYK2, 0%; with QSK, 0%; with RAF1, 15%; in the test on RET it was 0%; with RIOK1, 20%. In addition, the “%Inh” value is 19% with RIOK2; 0% in the test on RIOK3; 0% with RIPK1; 2% in the test on RIPK2; 0% in the test on RIPK4; 0% in the test on RIPK5. For the same compound, the “%Inh” value is reported as 0% in the test with ROCK1; 3% in the test with ROCK2; 0% in the test with ROS1; 5% in [1]; 0% in test [2]; 4% in [3]. The “%Inh” value in [4] was 0%; in test [5], 5%.
For the compound `CC(=O)c1c(C)c2cnc(Nc3ccc(N4CCNCC4)cn3)nc2n(C2CCCC2)c1=O`, the “%Inh” value in the test with PRP4, with PYK2, with QSK, with RAF1, in the test with RET and in the test on RIOK1 was 0% each time. For the same compound, the “%Inh” value in the test with RIOK2, in the test with RIOK3, in the test on RIPK1, with RIPK2, in the test on RIPK4 and in the test with RIPK5 was 0% in each case. In addition, the “%Inh” value in the test on ROCK1 came out at 0%; in the test on ROCK2, 0%; with ROS1 it was 0%; in test [1], 15%; in test [2] it was 0%; in test [3] it was 0%. For the same compound, the “%Inh” value was 0% in test [4] and 14% in test [5].
In the case of `Fc1ccc(-c2nc3n(c2-c2ccncc2)CCS3)cc1` [GI98581], the “%Inh” value in the test with PRP4 was determined as 0%; in the test with PYK2, 3%; in the test with QSK it was 11%; in the test on RAF1, 20%; in the test on RET, 22%; in the test with RIOK1 it was 29%. Also, the “%Inh” value with RIOK2 stood at 0%; with RIOK3, 14%; in the test on RIPK1, 0%; in the test on RIPK2 it was 31%; in the test on RIPK4, 0%; in the test on RIPK5 it was 0%. In addition, the “%Inh” value in the test on ROCK1 turned out to be 11%; in the test on ROCK2 it was 0%; in the test on ROS1, 3%; in test [1], 35%; in [2], 0%; in test [3], 10%. Further, the “%Inh” value in test [4] and in test [5] was 0% in each case.
For the compound `CC(C)c1cc(-c2ccc3c(N)n[nH]c3c2)nc(N)n1` [GSK2250882], the “%Inh” value in the test on PRP4 came out at 4%; with PYK2, 28%; in the test on QSK, 4%; in the test on RAF1, 0%; in the test with RET, 0%; in the test with RIOK1, 86%. The “%Inh” value in the test on RIOK2 is reported as 14%; in the test with RIOK3, 82%; with RIPK1, 0%; with RIPK2 it was 0%; in the test with RIPK4, 4%; with RIPK5, 0%. Moreover, the “%Inh” value with ROCK1 is 28%; with ROCK2 it was 20%; in the test with ROS1, 23%; in [1], 13%; in test [2], 3%; in [3], 0%. Also, the “%Inh” value in test [4] is given as 25%; in [5], 14%.
On to `COC(=O)c1cccc(NC(=O)NC2CCN(c3ccnc(Nc4ccc(F)cc4)n3)C2)c1` (centres unmarked) [GSK1379725], for which the “%Inh” value in the test with PRP4 came to 41%; in the test with PYK2 it was 0%; with QSK it was 6%; in the test with RAF1, 4%; with RET it was 5%; with RIOK1, 10%. Moreover, the “%Inh” value with RIOK2 came to 0%; in the test with RIOK3 it was 0%; in the test with RIPK1, 0%; in the test on RIPK2, 0%; in the test with RIPK4, 18%; in the test with RIPK5, 0%. The “%Inh” value (in the test with ROCK1; with ROCK2; in the test on ROS1; in test [1]; in test [2]; in test [3]) was 0% throughout. Moreover, the “%Inh” value in test [4] is reported as 16%; in test [5], 8%.
Take `O=c1cc(N2CCOCC2)nc2n(Cc3ccccc3F)ccn12` [GSK2297428]: the “%Inh” value is recorded as 7% in the test with PRP4; 0% in the test with PYK2; 0% in the test on QSK; 0% with RAF1; 0% in the test with RET; 38% in the test with RIOK1. Further, the “%Inh” value in the test on RIOK2 is 42%; with RIOK3 it was 28%; in the test on RIPK1, 0%; in the test with RIPK2 it was 2%; with RIPK4, 0%; with RIPK5, 0%. Also, the “%Inh” value is recorded as 0% in the test with ROCK1; 0% in the test with ROCK2; 47% in the test with ROS1; 5% in test [1]; 0% in test [2]; 8% in test [3]. The “%Inh” value was 0% in test [4] and 5% in [5].
